{"source": "PubChem BioAssay (NCATS)", "key": {"[1]": {"target": "Cytochrome P450 2C9 (Homo sapiens) (UniProt P11712)", "sequence (P11712 whole entry, looked up)": "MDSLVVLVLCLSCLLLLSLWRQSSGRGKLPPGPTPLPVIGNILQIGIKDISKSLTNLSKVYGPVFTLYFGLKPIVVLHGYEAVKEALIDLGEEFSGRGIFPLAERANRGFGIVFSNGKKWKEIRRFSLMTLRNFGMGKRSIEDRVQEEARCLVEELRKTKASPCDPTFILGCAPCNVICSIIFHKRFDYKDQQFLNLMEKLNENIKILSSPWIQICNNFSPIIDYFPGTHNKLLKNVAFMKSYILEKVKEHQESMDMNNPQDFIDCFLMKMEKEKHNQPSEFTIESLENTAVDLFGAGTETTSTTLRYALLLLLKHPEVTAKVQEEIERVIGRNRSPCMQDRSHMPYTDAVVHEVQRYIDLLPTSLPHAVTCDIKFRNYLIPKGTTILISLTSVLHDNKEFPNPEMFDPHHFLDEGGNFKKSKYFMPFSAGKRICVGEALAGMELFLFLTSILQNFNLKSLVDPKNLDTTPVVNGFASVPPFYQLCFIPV", "test": "qHTS Assay for Inhibitors and Substrates of Cytochrome P450 2C9 (AID 883); note: potency is the fitted concentration of half-maximal effect; nearly all actives have a fitted effect of over 60% in size", "how_it_was_run": "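Human CYP2C9 (10nM) hydroxylated Luciferin-H (100uM, at its KM) to luciferin in 25mM KPO4. Compound was preincubated 10 min at 37C, then NADPH regeneration started a 60 min reaction at 37C. Luminescence was read after detection reagent, normalized to 57uM sulphaphenazole.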"}, "[2]": {"target": "Cytochrome P450 3A4 (Homo sapiens) (UniProt P08684)", "sequence (P08684 whole entry, looked up)": "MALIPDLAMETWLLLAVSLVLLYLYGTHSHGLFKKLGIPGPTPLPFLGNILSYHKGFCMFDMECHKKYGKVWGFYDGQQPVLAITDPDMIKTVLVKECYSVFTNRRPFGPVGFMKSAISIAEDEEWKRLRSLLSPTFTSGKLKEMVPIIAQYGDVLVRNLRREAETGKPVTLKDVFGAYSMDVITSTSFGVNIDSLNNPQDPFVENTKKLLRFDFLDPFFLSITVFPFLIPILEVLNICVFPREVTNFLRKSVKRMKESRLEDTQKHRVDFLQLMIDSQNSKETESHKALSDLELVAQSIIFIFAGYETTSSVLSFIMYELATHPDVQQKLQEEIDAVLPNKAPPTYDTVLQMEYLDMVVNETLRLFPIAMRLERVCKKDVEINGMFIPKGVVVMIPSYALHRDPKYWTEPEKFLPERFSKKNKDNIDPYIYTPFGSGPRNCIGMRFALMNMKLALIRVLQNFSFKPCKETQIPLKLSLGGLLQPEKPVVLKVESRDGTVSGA", "test": "qHTS Assay for Inhibitors and Substrates of Cytochrome P450 3A4 (AID 884); note: potency is the fitted concentration of half-maximal effect; nearly all actives have a fitted effect of over 50% in size", "how_it_was_run": "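20 nM human CYP3A4 with 25 uM Luciferin-PPXE (at KM) in 200 mM KPO4, preincubated 10 min with compound; NADPH regeneration started a 60 min RT reaction. Luciferin detected by luminescence, normalized to 57 uM ketoconazole as full inhibition.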"}, "[3]": {"target": "Cytochrome P450 3A4 (Homo sapiens) (UniProt P08684)", "test": "qHTS Assay for Activators of Cytochrome P450 3A4 (AID 885); note: nearly all actives have a fitted effect of over 65% in size", "how_it_was_run": "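Quantitative HTS format: compounds preincubated with 20nM human CYP3A4 and Luciferin-PPXE substrate at KM, reaction started by NADPH regeneration, stopped after 60 min, luciferase luminescence read 20 min later.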"}, "[4]": {"target": "Cytochrome P450 2D6 (Homo sapiens) (UniProt P10635)", "sequence (P10635 whole entry, looked up)": "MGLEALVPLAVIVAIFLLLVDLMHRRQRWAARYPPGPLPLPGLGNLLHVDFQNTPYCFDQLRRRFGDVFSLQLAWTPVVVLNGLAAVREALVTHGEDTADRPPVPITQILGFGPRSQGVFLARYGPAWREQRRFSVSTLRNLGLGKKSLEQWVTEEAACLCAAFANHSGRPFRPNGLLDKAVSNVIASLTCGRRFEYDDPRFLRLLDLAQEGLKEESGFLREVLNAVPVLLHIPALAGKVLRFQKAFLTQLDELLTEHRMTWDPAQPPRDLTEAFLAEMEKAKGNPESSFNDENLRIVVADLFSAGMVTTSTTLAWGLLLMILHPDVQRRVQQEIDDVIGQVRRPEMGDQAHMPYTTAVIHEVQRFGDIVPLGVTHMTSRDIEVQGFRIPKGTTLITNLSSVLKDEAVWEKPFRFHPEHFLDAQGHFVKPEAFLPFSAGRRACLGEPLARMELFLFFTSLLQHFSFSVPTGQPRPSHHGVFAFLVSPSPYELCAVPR", "test": "qHTS Assay for Inhibitors and Substrates of Cytochrome P450 2D6 (AID 891); note: potency is the fitted concentration of half-maximal effect; nearly all actives have a fitted effect of over 60% in size", "how_it_was_run": "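Human CYP2D6 (5 nM) with 30 uM Luciferin-ME EGE (at Km) in 100 mM KPO4, compound preincubated 10 min, then NADPH regeneration system for 60 min at room temperature. Luciferin read by luminescence; normalized to 1.43 uM quinidine.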"}, "[5]": {"target": "Cytochrome P450 2C19 (Homo sapiens) (UniProt P33261)", "sequence (P33261 whole entry, looked up)": "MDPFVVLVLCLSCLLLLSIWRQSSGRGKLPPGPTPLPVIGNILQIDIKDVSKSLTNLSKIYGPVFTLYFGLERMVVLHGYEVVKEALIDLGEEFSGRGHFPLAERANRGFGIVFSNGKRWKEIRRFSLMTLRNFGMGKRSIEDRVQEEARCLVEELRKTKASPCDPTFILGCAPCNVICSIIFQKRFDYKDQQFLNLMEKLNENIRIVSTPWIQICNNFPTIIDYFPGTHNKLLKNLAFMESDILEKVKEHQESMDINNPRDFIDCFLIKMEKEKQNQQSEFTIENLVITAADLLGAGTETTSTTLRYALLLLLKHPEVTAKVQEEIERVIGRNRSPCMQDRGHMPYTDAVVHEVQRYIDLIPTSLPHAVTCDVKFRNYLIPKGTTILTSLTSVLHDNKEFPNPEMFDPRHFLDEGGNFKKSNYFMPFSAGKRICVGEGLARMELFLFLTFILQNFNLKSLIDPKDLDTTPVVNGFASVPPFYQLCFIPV", "test": "qHTS Assay for Inhibitors and Substrates of Cytochrome P450 2C19 (AID 899); note: potency is the fitted concentration of half-maximal effect; nearly all actives have a fitted effect of over 60% in size", "how_it_was_run": "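Human CYP2C19 (5nM) with Luciferin-H EGE at 10uM (its KM) in 50mM KPO4 was preincubated with compound for 10 min at 37C. NADPH regeneration started a 60 min 37C reaction. Luciferin was read by luminescence, normalized to 57uM ketoconazole.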"}, "[6]": {"test": "qHTS Assay for Identification of Small Molecule Antagonists for Thrombopoietin (TPO) Signaling Pathway (AID 918); note: potency is the fitted concentration of half-maximal effect; nearly all actives have a fitted effect of over 60% in size", "settings": "TPO-dependent cell signaling reporter, antagonist mode", "how_it_was_run": "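Murine Ba/F3 cells stably expressing human TPO receptor and a Glycoprotein IIb promoter–luciferase reporter were IL-3-starved overnight, treated with compounds plus TPO (26 pM final, its EC50) for 24 hrs at 37 C, then read by luminescence.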"}, "[7]": {"target": "Alpha-galactosidase (Coffea arabica) (UniProt Q42656)", "sequence (Q42656 whole entry, looked up)": "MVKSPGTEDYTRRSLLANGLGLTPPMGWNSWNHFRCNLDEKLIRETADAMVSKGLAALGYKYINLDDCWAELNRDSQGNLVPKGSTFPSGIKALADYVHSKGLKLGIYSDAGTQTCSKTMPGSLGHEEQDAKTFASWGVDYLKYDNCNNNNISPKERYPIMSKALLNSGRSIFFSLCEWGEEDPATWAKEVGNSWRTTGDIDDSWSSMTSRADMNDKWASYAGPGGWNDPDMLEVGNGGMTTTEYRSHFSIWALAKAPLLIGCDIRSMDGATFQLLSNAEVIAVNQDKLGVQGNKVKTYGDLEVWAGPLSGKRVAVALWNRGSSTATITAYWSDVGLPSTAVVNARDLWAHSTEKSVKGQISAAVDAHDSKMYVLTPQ", "test": "Counterscreen for Glucocerebrosidase Inhibitors: qHTS Assay for Coffee Bean alpha-Galactosidase at pH 4.5 (AID 957);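 note: series mostly up to about 77 µM; plate controls were enzyme alone for no effect and no enzyme for full effect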", "how_it_was_run": "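Green coffee bean enzyme (2 nM final) was incubated with compounds (0.7 nM to 77 uM) and 4-methylumbelliferyl alpha-D-galactopyranoside (80 uM final) in 50 mM citric acid, 0.005% Tween-20, pH 4.5, 20 min at room temperature; AC50 from Hill fits.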"}, "[8]": {"target": "Alpha-galactosidase (Coffea arabica) (UniProt Q42656)", "test": "Counterscreen for Glucocerebrosidase Inhibitors: qHTS Assay for Coffee Bean alpha-Galactosidase at pH 5.9 (AID 998);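 note: plate controls were uninhibited enzyme for no effect and no-enzyme basal signal for full effect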", "how_it_was_run": "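Green coffee bean enzyme (2 nM final) was incubated with compounds (0.7 nM–77 uM) and 4-methylumbelliferyl alpha-D-galactopyranoside (80 uM) in citrate buffer pH 5.9, 20 min at room temperature. High-pH stop; fluorescence 365/440 nm; AC50 from Hill fits.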"}, "[9]": {"target": "DNA repair nuclease/redox regulator APEX1 (Homo sapiens) (UniProt P27695)", "test": "qHTS Validation Assay for Inhibitors of the Human Apurinic/apyrimidinic Endonuclease 1 (APE1) (AID 1705; note: potency is the fitted concentration of half-maximal effect)", "how_it_was_run": "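Fluorogenic double-stranded THF abasic-site substrate (5'-TAMRA/3'-BHQ-2), 50 nM final. Enzyme preincubated with compound 15 min at room temperature, then substrate added. Kinetic fluorescence (ex 525/em 598 nm) read three times at 60 s intervals; activity taken as third-minus-first read difference.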"}, "[10]": {"test": "Counterscreen for APE1 Inhibitors: Fluorescent Dye Displacement Validation Assay (AID 1707); note: potency is the fitted concentration of half-maximal effect", "how_it_was_run": "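ThO 250 nM + dsDNA 50 nM (THF abasic site, 5'-TAMRA), Tris-HCl pH7.5/50mM NaCl/2 mM MgCl2/0.01% Tween-20; compounds pin-transferred; ex 480/em 540 nm endpoint. Neutral = no compound; no-DNA ThO wells = negative control.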"}, "[11]": {"test": "qHTS for differential inhibitors of proliferation of Plasmodium falciparum line 7G8 (AID 1815);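 note: potency is the fitted concentration of half-maximal effect; parasite growth measured after three days of incubation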"}, "[12]": {"test": "qHTS for differential inhibitors of proliferation of Plasmodium falciparum line W2 (AID 1883);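 note: potency is the fitted concentration of half-maximal effect; parasites grown with compound for 72 h before lysis and staining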", "settings": "Potency: Plasmodium falciparum W2 proliferation inhibition"}, "[13]": {"test": "Validation screen for inhibitors of Lassa infection (AID 463096; calls by dose curve; note: % is set by controls: 0 for no effect and ±100 for the full control effect)"}, "[14]": {"target": "DNA polymerase III PolC-type (Bacillus subtilis (strain 168)) (UniProt P13267)", "sequence (P13267 whole entry, looked up)": "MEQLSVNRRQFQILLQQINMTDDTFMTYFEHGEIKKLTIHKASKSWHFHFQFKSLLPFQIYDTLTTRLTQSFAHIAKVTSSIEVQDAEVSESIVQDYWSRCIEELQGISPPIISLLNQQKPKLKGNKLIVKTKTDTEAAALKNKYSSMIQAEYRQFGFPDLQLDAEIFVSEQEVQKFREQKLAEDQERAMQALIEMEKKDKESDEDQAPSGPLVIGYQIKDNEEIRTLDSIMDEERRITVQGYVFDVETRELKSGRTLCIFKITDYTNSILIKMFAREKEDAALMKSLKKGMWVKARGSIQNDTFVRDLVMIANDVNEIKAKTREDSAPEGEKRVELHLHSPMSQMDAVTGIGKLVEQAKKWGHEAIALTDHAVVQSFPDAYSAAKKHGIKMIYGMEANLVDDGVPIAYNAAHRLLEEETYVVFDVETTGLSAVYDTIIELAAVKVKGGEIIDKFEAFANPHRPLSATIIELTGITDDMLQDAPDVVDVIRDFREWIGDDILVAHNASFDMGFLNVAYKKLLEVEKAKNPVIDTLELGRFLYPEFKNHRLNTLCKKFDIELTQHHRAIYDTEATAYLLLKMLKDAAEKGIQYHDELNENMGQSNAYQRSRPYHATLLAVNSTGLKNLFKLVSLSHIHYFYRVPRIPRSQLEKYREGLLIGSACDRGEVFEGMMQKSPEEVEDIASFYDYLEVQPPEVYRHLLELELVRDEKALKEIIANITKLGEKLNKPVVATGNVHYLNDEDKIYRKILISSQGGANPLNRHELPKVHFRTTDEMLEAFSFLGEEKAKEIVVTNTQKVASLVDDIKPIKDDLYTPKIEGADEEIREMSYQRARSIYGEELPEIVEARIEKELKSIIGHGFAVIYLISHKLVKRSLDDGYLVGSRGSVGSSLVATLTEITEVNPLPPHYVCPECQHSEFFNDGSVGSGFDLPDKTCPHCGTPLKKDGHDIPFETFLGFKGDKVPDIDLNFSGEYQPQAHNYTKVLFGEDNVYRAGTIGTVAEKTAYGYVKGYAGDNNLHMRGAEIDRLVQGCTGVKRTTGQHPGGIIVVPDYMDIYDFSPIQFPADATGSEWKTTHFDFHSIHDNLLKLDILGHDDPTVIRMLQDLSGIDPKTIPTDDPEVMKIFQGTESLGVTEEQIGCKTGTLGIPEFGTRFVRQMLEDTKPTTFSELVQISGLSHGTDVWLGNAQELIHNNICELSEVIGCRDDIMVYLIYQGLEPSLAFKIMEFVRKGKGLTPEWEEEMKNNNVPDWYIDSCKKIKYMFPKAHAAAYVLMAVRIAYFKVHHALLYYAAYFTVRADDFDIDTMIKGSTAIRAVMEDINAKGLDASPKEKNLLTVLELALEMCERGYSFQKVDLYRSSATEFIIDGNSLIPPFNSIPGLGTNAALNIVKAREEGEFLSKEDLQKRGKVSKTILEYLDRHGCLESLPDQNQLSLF", "test": "qHTS Validation Assay for the Inhibitors of DNA Replication in Gram-Positive Bacteria (AID 485295); note: potency is the fitted concentration of half-maximal effect", "how_it_was_run": "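Reconstituted B. subtilis Pol III holoenzyme (PolC, beta clamp, SSB, primase) preincubated with compound, then M13Gori single-stranded circular template with dNTPs/NTPs added; room temperature reaction. Stopped with EDTA/PicoGreen; dsDNA fluorescence read, EDTA as full-inhibition control.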"}, "[15]": {"target": "M-phase phosphoprotein 8 (Homo sapiens) (UniProt Q99549)", "sequence (Q99549 whole entry, looked up)": "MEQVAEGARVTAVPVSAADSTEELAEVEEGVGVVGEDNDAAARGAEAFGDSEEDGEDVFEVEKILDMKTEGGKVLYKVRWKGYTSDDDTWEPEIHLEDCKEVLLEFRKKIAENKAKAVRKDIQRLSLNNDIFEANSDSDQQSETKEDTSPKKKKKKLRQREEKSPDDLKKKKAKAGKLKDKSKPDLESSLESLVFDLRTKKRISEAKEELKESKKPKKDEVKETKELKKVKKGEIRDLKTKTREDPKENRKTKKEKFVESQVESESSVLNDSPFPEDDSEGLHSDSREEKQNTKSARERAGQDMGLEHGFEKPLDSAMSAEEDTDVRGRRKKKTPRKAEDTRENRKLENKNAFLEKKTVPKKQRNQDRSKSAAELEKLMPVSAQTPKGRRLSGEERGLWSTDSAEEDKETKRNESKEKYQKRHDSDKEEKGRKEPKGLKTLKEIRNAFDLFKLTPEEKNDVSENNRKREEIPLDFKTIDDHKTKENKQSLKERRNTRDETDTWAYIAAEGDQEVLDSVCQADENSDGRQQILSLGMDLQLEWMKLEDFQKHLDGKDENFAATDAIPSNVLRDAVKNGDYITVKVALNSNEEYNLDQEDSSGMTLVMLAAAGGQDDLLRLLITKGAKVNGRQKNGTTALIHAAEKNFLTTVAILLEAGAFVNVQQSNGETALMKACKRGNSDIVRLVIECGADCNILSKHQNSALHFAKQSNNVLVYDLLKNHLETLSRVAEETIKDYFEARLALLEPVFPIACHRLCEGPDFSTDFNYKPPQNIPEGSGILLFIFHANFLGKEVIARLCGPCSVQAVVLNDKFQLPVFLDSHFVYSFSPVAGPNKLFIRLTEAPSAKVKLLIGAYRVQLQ", "test": "qHTS Validation Assay for Inhibitors for MPP8 Chromodomain Interactions with Methylated Histone Tails (AID 488949); note: potency is the fitted concentration of half-maximal effect; nearly all actives have a fitted effect of over 55% in size", "how_it_was_run": "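MPP8 (50 nM) was pre-bound to 50 nM biotinylated H3(1-18)K9me3 peptide in PBS pH 7.4 with 0.01% Tween-20. Compounds were then added for 30 min at room temperature, and complex disruption was read by AlphaScreen with streptavidin donor and nickel-chelate acceptor beads.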"}, "[16]": {"target": "Chromobox protein homolog 1 (Homo sapiens) (UniProt P83916)", "sequence (P83916 whole entry, looked up)": "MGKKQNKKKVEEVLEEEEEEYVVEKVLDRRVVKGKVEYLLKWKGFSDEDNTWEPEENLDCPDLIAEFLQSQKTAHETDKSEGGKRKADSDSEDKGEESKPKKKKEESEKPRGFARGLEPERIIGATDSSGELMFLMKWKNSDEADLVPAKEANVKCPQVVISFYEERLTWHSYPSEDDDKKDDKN", "test": "qHTS Validation Assay for Inhibitors of HP1-beta Chromodomain Interactions with Methylated Histone Tails (AID 488953); note: potency is the fitted concentration of half-maximal effect; nearly all actives have a fitted effect of over 50% in size", "how_it_was_run": "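HP1-beta (50 nM) was preincubated 30 min at room temperature with biotinylated H3(1-18)K9me3 peptide (50 nM) in PBS pH 7.4, 0.01% Tween-20, then with compounds 30 min. AlphaScreen signal was read after streptavidin donor/nickel chelate acceptor beads (10 ug/mL final).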"}, "[17]": {"test": "Inducers of the Endoplasmic Reticulum Stress Response (ERSR) in human glioma: Validation (AID 504836); note: 0% is about no effect", "how_it_was_run": "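Stably transfected U87-MG human glioma cells carrying a GRP78-based luminescent sensor were seeded at 1000 cells/well, pin-dosed with compounds and incubated 16 h. Luciferase reagent was then added, and end-point luminescence was read after 10 min at room temperature.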"}, "[18]": {"test": "qHTS assay for small molecule agonists of retinoid X receptor alpha signaling (AID 588544)", "settings": "HEK293T RXRa-UAS-bla, beta-lactamase reporter, 18 h; 530 nm emission"}}, "note": "Records with an inconclusive call do not appear. Activity calls are given as the source filed them. Unless noted, calls come from the whole dose curve; as a rule, active = well fitted curve in the direction sought with a large enough effect; inconclusive = small, poorly fitted or top-dose-only effect, or another doubt; inactive = no such curve, though single readings can be large; an effect the other way counts as inactive or inconclusive.", "data": [{"compound": "Cc1cc(O)c2c(c1)C(=O)c1cc(O)cc(O)c1C2=O", "values": [{"measurement": "Potency", "setting": "[1]", "value": "7.94 µM (active)"}, {"measurement": "Potency", "setting": "[2]", "value": "10 µM (active)"}, {"measurement": "Potency", "setting": "[3]", "value": "inactive"}, {"measurement": "Potency", "setting": "[4]", "value": "12.6 µM (active)"}, {"measurement": "Potency", "setting": "[5]", "value": "7.94 µM (active)"}, {"measurement": "Potency", "setting": "[6]", "value": "12.6 µM (active)"}, {"measurement": "outcome", "setting": "[7]", "value": "inactive"}, {"measurement": "outcome", "setting": "[8]", "value": "inactive"}, {"measurement": "Potency", "setting": "[9]", "value": "35.5 µM (active)"}, {"measurement": "Potency", "setting": "[10]", "value": "28.2 µM (active)"}, {"measurement": "Potency", "setting": "[11]", "value": "11.2 µM (active)"}, {"measurement": "Potency", "setting": "[12]", "value": "14.1 µM (active)"}, {"measurement": "Potency", "setting": "[13]", "value": "inactive"}, {"measurement": "Potency", "setting": "[14]", "value": "23.8 µM (active)"}, {"measurement": "Potency", "setting": "[15]", "value": "10.6 µM (active)"}, {"measurement": "Potency", "setting": "[16]", "value": "22.4 µM (active)"}, {"measurement": "outcome", "setting": "[17]", "value": "inactive"}, {"measurement": "max response", "setting": "[18]", "value": 21.4, "unit": "%"}]}]}
